Measured values: PubChem BioAssay (Tox21)
“And” between values parts separate entries of the source, which are not always exact repeats. Equal entries are not always repeated. Records with an inconclusive call do not appear. Where a call stands in place of a potency, no number is given. The source made the active and inactive calls. The call rests on the fitted dose curve.

Test: qHTS assay for small molecules that induce genotoxicity in human embryonic kidney cells expressing luciferase-tagged ATAD5 - cell viability (AID 651634); further: nearly all actives have a fitted effect of over 25% in size
Conditions: HEK293T ATAD5-luc cells viability, CellTiter-Fluor, 15.5 h; series mostly up to 83.3 µM
Description: National Center for Advancing Translational Sciences [NCATS]
NIH Chemical Genomics Center [NCGC]
U.S. Environmental Protection Agency [EPA]
National Institutes of Environmental Health Sciences [NIEHS]
National Toxicology Program [NTP]
U.S. Food and Drug Administration [FDA]
Enhanced Level of Genome Instability Gene 1 (ELG1; human ATAD5) protein levels increase in response to various types of DNA damage. Using a luciferase reporter-gene tagged with ElG1, a cell-based assay [developed by Kyungjae Myung, NHGRI, NIH] was used to measure the induction of ATAD5 in human embryonic kidney cells (HEK293T). So, increase in luciferase activity can be used to identify the compounds that cause genetic stress. In addition to genotoxicity, these cells were also used to test for cytotoxicity by measuring the protease activity within live cells.
Tox21 Assay Protocol Summary:
For cytotoxicity screening, 2,000 cells in 5 uL/well were dispensed into white, solid-bottom 1536-well plates using a Multidrop Combi (Thermo Scientific) dispenser. Following transfer of 23 nL compound or DMSO vehicle by a pin tool, the plates were incubated 15.5 hr at 37C and 5% CO2. 1 ul CellTiter-Fluor reagent (Promega, Madison, WI) was then added to each plate and following 30 min incubation at 37C, fluorescence intensity was quantified on a ViewLux CCD-based plate reader.
Potency means the concentration at half of the fitted maximal effect.

Row | SMILES | Potency
1 | CCCCCCCCCCCCCC[P+](CCCCCC)(CCCCCC)CCCCCC (tested in a mixture with another compound) | 21.7 µM (active)
2 | c1ccc2c(c1)[nH]c1cnccc12 | inactive
3 | Clc1ccc(C(Cl)(Cl)Cl)c(Cl)c1 | inactive
4 | O=C(CCl)C(Cl)Cl | 55 µM (active)
5 | Fc1cccc(Cl)c1CCl | inactive
6 | CCCCCCCCCCCCCCCC[n+]1ccccc1 | 63.9 µM (active) and 48.6 µM (active)
7 | CCC(C)(C)C(=O)OC1=C(c2ccc(Cl)cc2Cl)C(=O)OC12CCCCC2 | inactive
8 | CC(=O)C(Cl)(Cl)Cl | 13.2 µM (active)
9 | CN(C)C(=S)[S-].CN(C)C(=S)[S-].[Cu+2] | 0.836 µM (active)
10 | CC1(C)CC/C(=C/c2ccc(Cl)cc2)C1(O)Cn1cncn1 (stereo not given) | inactive
11 | CC(=O)/C=C/c1ccc2c(c1)OCO2 | inactive
12 | COP(=O)(OC)SCn1c(=O)oc2cc(Cl)cnc21 | inactive
13 | CC1(C)[C@H](C(=O)O[C@H](C#N)c2cccc(Oc3ccccc3)c2)[C@@H]1/C=C(\Cl)C(F)(F)F | inactive
14 | O=C(O)COc1nc(Cl)c(Cl)cc1Cl | inactive
15 | [Hg+2].[I-].[I-] | 61.1 µM (active)
16 | NNC(=O)c1ccccc1 | inactive
17 | O=C(O)C1C2CCC(O2)C1C(=O)O (stereo not given) | inactive
18 | Cc1c(Cl)c(=O)oc2cc(OP(=O)(OCCCl)OCCCl)ccc12 | inactive
19 | Oc1cc(Cl)c(Cl)c(Cl)c1 | inactive
20 | CCOc1cc(C(C)(C)C)ccc1C1COC(c2c(F)cccc2F)=N1 (stereo not given) | inactive

Row | SMILES | Potency
21 | CC(=O)[O-].CC(=O)[O-].[Hg+2] | 54.5 µM (active)
22 | Fc1ccc(Oc2ccnc3cc(Cl)cc(Cl)c23)cc1 | inactive
23 | Cc1cc(C)c(C2=C(OC(=O)CC(C)(C)C)C3(CCCC3)OC2=O)c(C)c1 | inactive
24 | CC(C)N1C(=O)N(c2ccccc2)CSC1=NC(C)(C)C | inactive
25 | Cc1cc(C)cc(OP(=O)(Oc2cc(C)cc(C)c2)Oc2cc(C)cc(C)c2)c1 | inactive
26 | CC(C)CCCCCOC(=O)c1ccccc1C(=O)OCCCCCC(C)C | inactive
27 | Nc1ccc(Cc2ccc(N)c(Cl)c2)cc1Cl | inactive
28 | CC(C)(O)c1cnn2c(-c3ccc(F)c(-c4c(F)cccc4C#N)c3)cnc2n1 | inactive
29 | ClC1=C(Cl)[C@]2(Cl)[C@@H]3[C@@H]4C[C@@H]([C@H]5O[C@@H]45)[C@@H]3[C@@]1(Cl)C2(Cl)Cl | inactive
30 | O=c1oc2ccccc2c(O)c1Cc1c(O)c2ccccc2oc1=O | inactive
31 | CC(=O)O[C@H]1CC[C@@]2(C)C(=CC[C@@H]3[C@@H]2CC[C@]2(C)C(=O)CC[C@@H]32)C1 | inactive
32 | O=C(NC(=O)c1c(F)cccc1F)Nc1cc(Cl)c(OC(F)(F)C(F)F)c(Cl)c1 | inactive
33 | CC(=O)OC1(c2ccccc2)CCN(CCc2ccccc2)CC1 | inactive
34 | O=[N+]([O-])c1ccc(Oc2ccc(C(F)(F)F)cc2[N+](=O)[O-])cc1 | inactive
35 | CCCCCCCCCCCCBr | inactive
36 | CCN(CC)c1c([N+](=O)[O-])cc(C(F)(F)F)c(N)c1[N+](=O)[O-] | inactive
37 | [CH3][Hg][Cl] | 27.2 µM (active)
38 | CCN(CC)C(=S)[S-].CCN(CC)C(=S)[S-].[Zn+2] | 15.2 µM (active)
39 | O=[N+]([O-])c1cc(C(F)(F)F)c(Cl)c([N+](=O)[O-])c1Cl | 24.3 µM (active)
40 | CC(C)(C)OO | inactive
